Source: PubChem BioAssay (EPA / NIEHS)
Records with an inconclusive call do not appear. Activity calls are given as the source filed them. Rule for the calls: active = hit-call score of the fitted dose curve at least 0.9, where 1 is the maximum; inconclusive = response in the unintended direction; inactive = score below 0.9.

Molecular target: human RAR-related Orphan Receptor gamma (RORg), RORC (gene 6097) (UniProt P51449)
Test: ATG_RORg_TRANS: Attagene TRANS-FACTORIAL HepG2 Assay for human RAR-related Orphan Receptor gamma (RORg) (AID 2283011);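 for AC50: potency for induction of reporter transcripts above DMSO so activators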
Description: ATG_TRANS is a cell-based, multiplexed-readout assay that uses HepG2, a human liver cell line, with measurements taken at 24 hours after chemical dosing in a 24-well plate.ATG_RORg_TRANS is one of 30 assay component(s) measured or calculated from the ATG_TRANS assay. It is designed to make measurements of mRNA induction, a form of inducible reporter, as detected with fluorescence intensity signals by Reverse transcription polymerase chain reaction (RT-PCR) and Capillary electrophoresis technology.Data from the assay component ATG_RORg_TRANS was analyzed into 1 assay endpoint. This assay endpoint, ATG_RORg_TRANS, was analyzed in the positive analysis fitting direction relative to DMSO as the negative control and baseline of activity. Using a type of inducible reporter, measures of mRNA for gain-of-signal activity can be used to understand the reporter gene at the transcription factor-level as they relate to the gene RORC. Furthermore, this assay endpoint can be referred to as a primary readout, because this assay has produced multiple assay endpoints where this one serves a reporter gene function. To generalize the intended target to other relatable targets, this assay endpoint is annotated to the nuclear receptor intended target family, where the subfamily is orphan.
Human liver HepG2 cells are transiently transfected with multiple reporter transcription units (MRTUs) in 6-well plates using FuGene 6 reagent (Roche; 3 ml FuGene/1 mg DNA). The MRTU constructs are regulated by a cis-regulating element (promoter). […] A major difference between the CIS and TRANS system is that in CIS activities of endogenous TFs are measured, whereas the TRANS assay evaluates changes in activities of exogenous, chimeric NR-Gal4 proteins. […] At the end of 24 hour incubation, total RNA was isolated using TriZol reagent (Invitrogen). The isolated RNA is then reverse-transcribed using oligo(dT) primer and Mo-MLV reverse transcriptase (Invitrogen) with DNAse I (Ambion) treatment for 30 min. The one-tenth of the produced cDNA was amplified by PCR using Taq DNA polymerase (Invitrogen) and two reporter sequence-specific primers. The PCR products were fluorescently labeled by primer extension with 6-arboxyfluorescein (6-FAM) 5'-labeled reporter sequence-specific primer (2 min at 95 C, 20 s at 68 C and 10 min at 72 C) and these products were digested with 5U of HpaI (New England Biolabs) for 2h at 37 C. The fragments were purified using Qiaquick PCR columns (Qiagen), analyzed on an ABI 3130xL genetic analyzer (Applied Biosystems) with peak positions identified by using a set of X-rhodamine (ROX)-labeled MapMarker1000 molecular weight standards (BioVentures). The raw capillary electrophoresis data was processed using Attagraph software (Attagene).

Sequence of human RAR-related Orphan Receptor gamma (RORg), RORC (gene 6097) (P51449 whole entry, looked up): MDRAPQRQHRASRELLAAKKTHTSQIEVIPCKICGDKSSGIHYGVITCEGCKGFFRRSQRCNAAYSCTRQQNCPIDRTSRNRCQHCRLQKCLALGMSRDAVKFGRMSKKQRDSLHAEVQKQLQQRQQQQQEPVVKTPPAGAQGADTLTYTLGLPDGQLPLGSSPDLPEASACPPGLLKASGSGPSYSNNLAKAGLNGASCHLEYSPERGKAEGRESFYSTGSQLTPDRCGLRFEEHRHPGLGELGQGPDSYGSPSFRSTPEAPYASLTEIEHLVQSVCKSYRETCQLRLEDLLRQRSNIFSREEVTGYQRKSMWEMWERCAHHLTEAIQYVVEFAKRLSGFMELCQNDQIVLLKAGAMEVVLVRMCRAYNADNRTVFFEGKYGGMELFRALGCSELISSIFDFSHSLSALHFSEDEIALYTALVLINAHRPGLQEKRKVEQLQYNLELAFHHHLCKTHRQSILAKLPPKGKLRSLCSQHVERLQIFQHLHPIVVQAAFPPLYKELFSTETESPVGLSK

**Q.** `CCCCCCCCC(F)(F)C(F)(F)C(F)(F)C(F)(F)C(F)(F)C(F)(F)F` was tested. Which outcome did it give?
**A.** inactive

**Q.** `CCCCCCOC(=O)c1ccccc1O` was tested. Which outcome did it give?
**A.** inactive

**Q.** `OCC(F)(F)C(F)(F)C(F)(F)C(F)(F)C(F)(F)C(F)F` was tested. Which outcome did it give?
**A.** inactive

**Q.** For `O=C(O)C(F)(F)C(F)(F)OC(F)(F)F`, which outcome is on record?
**A.** inactive

**Q.** `CCN(Cc1cccc(S(=O)(=O)O)c1)c1ccc(C(=C2C=CC(=[N+](CC)Cc3cccc(S(=O)(=O)O)c3)C=C2)c2ccc(O)cc2S(=O)(=O)[O-])cc1` was tested. Which outcome did it give?
**A.** inactive

**Q.** `O=C(O)C(F)(F)C(F)(F)C(F)(F)C(F)(F)C(F)(F)C(F)(F)C(F)(F)C(F)(F)C(F)(F)C(F)F` was tested. Which AC50 did it give?
**A.** 50 µM (active)

**Q.** `CC(C)(C)C(=O)CC(=O)C(F)(F)C(F)(F)C(F)(F)F` was tested. Which outcome did it give?
**A.** inactive

**Q.** With `Cc1cccc(N(C)C)c1` as the compound, how does the outcome read?
**A.** inactive

**Q.** `C=CC/C=C/C/C=C/C/C=C/C` was tested. Which outcome did it give?
**A.** inactive

**Q.** With `O=C(O)C(F)(OC(F)(F)C(F)(OC(F)(F)C(F)(OC(F)(F)C(F)(F)C(F)(F)F)C(F)(F)F)C(F)(F)F)C(F)(F)F` (stereo not given) as the compound, how does the outcome read?
**A.** inactive

**Q.** Which outcome does the source give for `O=S(=O)(OCC(F)F)C(F)(F)F` here?
**A.** inactive

**Q.** How did the outcome turn out when `CCCCCCCOC(=O)c1ccccc1C(=O)OCCCCCCC` was run?
**A.** inactive

**Q.** For `CC(=O)Nc1ccc(N=Nc2cc(C)ccc2O)cc1`, which outcome is on record?
**A.** inactive

**Q.** How did the outcome turn out when `CC(Cc1ccc(O)c(O)c1)C(C)Cc1ccc(O)c(O)c1` (stereo not given) was run?
**A.** inactive

**Q.** For `CCO[Si](CCC(F)(F)C(F)(F)C(F)(F)C(F)(F)C(F)(F)C(F)(F)F)(OCC)OCC`, which outcome is on record?
**A.** inactive

**Q.** Which outcome does the source give for `CCCCCCS` here?
**A.** inactive

**Q.** With `C=CC(=O)OCC(F)(F)C(F)(F)C(F)(F)C(F)(F)COC(=O)C=C` as the compound, how does the outcome read?
**A.** inactive

**Q.** How did the outcome turn out when `O=C(O)C(F)(F)C(F)(F)C(F)(F)F` was run?
**A.** inactive

**Q.** Which outcome does the source give for `C=CC(F)(F)C(F)(F)C(F)(F)C(F)(F)C(F)(F)C(F)(F)C(F)(F)C(F)(F)C=C` here?
**A.** inactive

**Q.** For `OCC(F)(F)C(F)(F)C(F)(F)C(F)F`, which outcome is on record?
**A.** inactive

**Q.** Which outcome does the source give for `Nc1ccc(Oc2cccc(Oc3ccc(N)cc3)c2)cc1` here?
**A.** inactive

**Q.** Which outcome does the source give for `O=C(O)C(F)(F)C(F)(F)C(F)(F)C(F)(F)C(F)(F)C(F)(F)C(F)(F)C(F)(F)C(F)(F)C(F)(F)C(F)(F)C(F)(F)C(F)(F)F` here?
**A.** inactive

**Q.** How did the outcome turn out when `FC1CC(F)(F)C(F)(F)C1(F)F` (stereo not given) was run?
**A.** inactive

**Q.** `OCC(F)(F)C(F)(F)C(F)(F)C(F)(F)C(F)(F)C(F)(F)F` was tested. Which outcome did it give?
**A.** inactive

**Q.** Which outcome does the source give for `O=C(OCCOCCOCCOC(=O)c1ccccc1)c1ccccc1` here?
**A.** inactive

**Q.** With `Nc1cc(Cl)c(N)c(Cl)c1` as the compound, how does the outcome read?
**A.** inactive

**Q.** Which outcome does the source give for `O=P(O)(O)OCCC(F)(F)C(F)(F)C(F)(F)C(F)(F)C(F)(F)C(F)(F)F` here?
**A.** inactive

**Q.** With `[Co]` as the compound, how does the outcome read?
**A.** inactive

**Q.** With `CCCCCCCCCCCCCCCC[N+](C)(C)Cc1ccccc1` as the compound, how does the outcome read?
**A.** inactive

**Q.** With `FC(F)(I)C(F)(F)C(F)(F)C(F)(F)I` as the compound, how does the outcome read?
**A.** inactive

**Q.** Which outcome does the source give for `O=C(O)C(F)(F)C(F)(F)C(F)F` here?
**A.** inactive

**Q.** Which outcome does the source give for `FC(F)(F)C(F)(F)C(F)(F)C(F)(F)C(F)(F)CCI` here?
**A.** inactive

**Q.** How did the outcome turn out when `CCCCOCCOCCOC(=O)CCCCC(=O)OCCOCCOCCCC` was run?
**A.** inactive

**Q.** With `COC(OC(C)=O)c1ccccc1` (stereo not given) as the compound, how does the outcome read?
**A.** inactive

**Q.** With `CCc1ccc(C(c2ccc(CC)cc2)C(Cl)Cl)cc1` as the compound, how does the outcome read?
**A.** inactive

**Q.** Which outcome does the source give for `N=C(N)C(F)(F)C(F)(F)C(F)(F)C(F)(F)C(F)(F)C(F)(F)C(F)(F)F` here?
**A.** inactive

**Q.** Which outcome does the source give for `CC(C)=CCCC(C)CCOC(=O)C(C)C` (stereo not given) here?
**A.** inactive

**Q.** For `OC[C@@H](O)[C@@H](O)[C@H](O)[C@@H](O)CO`, which outcome is on record?
**A.** inactive

**Q.** Which outcome does the source give for `C1COCCN1` here?
**A.** inactive

**Q.** `O=S(=O)(O)C(F)(F)C(F)(F)C(F)(F)C(F)(F)C(F)(F)C(F)(F)C(F)(F)F` was tested. Which outcome did it give?
**A.** inactive
